The whole screen tested about 290,000 compounds, of which about 3,300 (1.1%) were called active. The sample holds actives, similar compounds and a random draw of the others, so the mix is not that of the screen. A number with no mark means an inactive call. Rule as the data show it: active = binding response below about 67% or above about 130%; inconclusive = no clear call, values can overlap the other calls; inactive = in between.
Molecular target: Mitogen-activated protein kinase kinase kinase 2 (Homo sapiens) (UniProt Q9Y2U5)
Assay: wildtype MEKK2 PB1-MEK5 interaction, increase or decrease – biochemical, multiplex bead flow cytometry, Alexa488-MEK5, primary screen (AID 1531)
Conditions: Alexa488-MEK5 binding to MEKK2 WT, at 10 µM, actives lie on both sides

Row | SMILES | binding response (% of control)
1 | Cc1cccc(C)c1NC(=O)COC(=O)c1ccccc1O | 97%
2 | Cc1ccc(C23CC4CC(CC(C(=O)NCC(=O)O)(C4)C2)C3)cc1 | 105%
3 | Cc1cc2oc3ccc(NCCC4CCCN4C)cc3c(=O)c2cc1C (stereo unspecified) | 135%
4 | O=C1/C(=C\c2cccnc2)CN(Cc2ccccc2)C/C1=C\c1cccnc1 | 119%
5 | Cc1ccccc1C(OCC(O)CN1CCCCC1CCO)c1ccccc1 (stereo unspecified) | 121%
6 | CCCCN(CC)C(=O)c1ccc2c(c1)OCO2 | 100%
7 | Cc1cccc(C(=O)N2CCN(S(=O)(=O)N3CCCCC3)CC2)c1 | 108%
8 | CC(C)(C)n1nnnc1C(c1ccccc1F)N1CCN(C(=O)c2ccco2)CC1 (stereo unspecified) | 99%
9 | C=C(C)COc1ccc(-c2ncncc2-c2ccc(OC)cc2)c(O)c1 | 100%
10 | Cc1cc(-c2csc(N)n2)c(C)n1-c1ccccc1 | -9% (active)
11 | COC(=O)CN1C(=O)[C@H]2[C@@H](/C=C/c3ccccc3)N3C(=O)CN(CC4CC4)C(=O)[C@@]3(Cc3ccccc3)[C@H]2C1=O | 104%
12 | N#CCSc1nc(-c2ccccc2)nc2ccc(F)cc12 | 100%
13 | CCC1=Nc2cc(C(=O)NCCCN3CCOCC3)ccc2Sc2ccc(Br)cc21 | 108%
14 | C=CCC1(C(=O)N(C)Cc2ccccc2)CCN(C(=O)OC(C)(C)C)CC1 | 94%
15 | CCOc1cc2ccccc2cc1C(=O)Nc1ccccn1 | 108%
16 | CCOC(=O)c1cc2occc2n1CC(=O)N1CCN(C(=O)c2ccco2)CC1 | -8% [inhibitor] (active)
17 | COc1ccc(N2CCN(C(=O)[C@@H](NC(=O)c3cc(OC)cc(OC)c3)C(C)C)CC2)cc1 | 108%
18 | CCCC1=Nc2cc(C(=O)NCCN3CCCC3)ccc2Sc2ccccc21 | 142% (active)
19 | O=C(CN1CCN(C2CCCCC2)CC1)Nc1ccccc1N1CCCCC1 | 109%
20 | COCC1CCN(C(=O)CCc2nnc(C3(c4ccc(Cl)cc4)CCC3)o2)C1 (stereo unspecified) | 103%
21 | CCn1c(SCC(=O)Nc2ccc3c(c2)OCCO3)nnc1-c1ccncc1 | 106%

Row | SMILES | binding response (% of control)
22 | CCOC(=O)c1ccc2[nH]c3c(c2c1)CCCC3NC=O (stereo unspecified) | 97%
23 | Cc1cc(/C=C2/C(=N)N3C(=NC2=O)SN=C3S(C)(=O)=O)c(C)n1-c1ccccc1 | -2% (active)
24 | Cc1c(C(=O)N2CCN(c3ccc(F)cc3)CC2)oc2c1C(=O)CCC2 | 104%
25 | CCOc1ccc(C)cc1S(=O)(=O)NC1CCCCCC1 | 106%
26 | Cn1c(SCC(=O)N2CCCC2)nnc1-c1ccc2c(c1)OCO2 | 105%
27 | CCC(C)C(=O)Nc1ccccc1N1CCN(c2ccc(F)cc2)CC1 (stereo unspecified) | 101%
28 | CCOc1ccccc1N1CCN(C(=S)Nc2ccc(S(N)(=O)=O)cc2)CC1 | 102%
29 | CCOc1cc(C2C(C(=O)c3ccco3)=C(O)C(=O)N2Cc2ccccc2)ccc1O (stereo unspecified) | 93%
30 | O=C(NCCCN1CCOCC1)c1cc(-c2ccc(Cl)cc2)on1 | 103%
31 | CCOc1nnc(C)c2c(C)n(-c3cccc(Cl)c3)nc12 | 72% [inhibitor] (active)
32 | Cc1cccc(C)c1OCC(O)CN1CCCCC1 (stereo unspecified) | 94%
33 | COC(=O)c1cc(NC(=O)c2ccco2)ccc1N1CCOCC1 | 99%
34 | Cn1cc(CCC(=O)NC2CC2)c2ccccc21 | 96%
35 | O=C(Nc1nc2ccc([N+](=O)[O-])cc2s1)c1ccc(S(=O)(=O)N2CCCc3ccccc32)cc1 | 91%
36 | O=C(NCCN1CCOCC1)c1ccc(/C=C2\Sc3ccccc3N(Cc3ccc(F)cc3)C2=O)cc1 | 128%
37 | Cc1cn(COC/C=C/c2ccccc2)c(=O)[nH]c1=O | -7% [inhibitor] (active)
38 | Cc1nn(-c2ccccc2)c(C)c1NC(=O)COc1ccc(Cl)cc1Cl | 103%
39 | CSc1nc2ccc(S(=O)(=O)N3CCc4ccccc43)cc2s1 | 98%
40 | O=C(O)c1ccccc1C(=O)Nc1ccccc1[N+](=O)[O-] | 0% (active)
41 | COC(=O)C1=C[C@@H](C(=O)OC)[C@@H]2C3=C(C(=O)[C@]2(C)NC(=O)c2ccccc2)[C@H](C)n2c(=O)n(C)c(=O)n2[C@@H]3C1 | 102%
42 | Cn1ccc(=Nc2ccc(NC(=O)c3ccc(N=c4ccn(C)c5ccc([N+](=O)[O-])cc45)cc3)cc2)cc1 | 146% (active)

Row | SMILES | binding response (% of control)
43 | CC(C(=O)c1ccc(-c2ccccc2)cc1)[n+]1cccc(Br)c1 (stereo unspecified) | 123%
44 | COc1ccc(NC(=O)CCC(=O)Nc2cc(OC)c(NC(=O)c3ccco3)cc2OC)c(OC)c1 | 96%
45 | O=C(NCCCN1CCCC1=O)C(=O)NCC1OCCN1S(=O)(=O)c1ccc(Br)cc1 (stereo unspecified) | 103%
46 | CN1CCN(c2ccc(NC(=O)c3ccccc3)cc2)CC1 | 111%
47 | Oc1c(C=Nc2cccc3nsnc23)ccc2ccccc12 | 31% [inhibitor] (active)
48 | COc1ccc(C(C)NC(=S)NC2CCCCC2)cc1OC (stereo unspecified) | 101%
49 | CC(=O)Nc1cccc(OCC(=O)/C=C2\N(C)c3ccccc3C2(C)C)c1 | 63% [inhibitor] (active)
50 | COc1ccc(-n2nnnc2SCC(=O)Nc2ccccc2)cc1 | 104%
51 | CSc1ccc(/C=N/N2CCN(Cc3ccccc3Cl)CC2)cc1 | 99%
52 | COC(=O)CN1C(=O)[C@H]2[C@@H](/C=C/c3ccccc3)N3C(=O)CN(Cc4ccccc4)C(=O)[C@@]3(Cc3ccccc3)[C@H]2C1=O | 95%
53 | COc1ccc(C#Cc2c(-c3ccc(OC)cc3)oc3ccc(-c4ccc5c(c4)OCO5)cc23)cc1 | 96%
54 | COCCNC(=O)CSc1nc2sccc2c(=O)n1-c1ccccc1 | 101%
55 | Cc1nc(-c2ccc(Cl)cc2)sc1C1(C)CC(c2ccc(Br)cc2)=NO1 (stereo unspecified) | 95%
56 | FC(F)(F)c1cccc(N/N=C/c2ccccc2)c1 | 143% (active)
57 | O=C(CSc1nc(Nc2ccccc2)nc(N2CCOCC2)n1)Nc1cc(Cl)ccc1O | 99%
58 | CCOc1ccc(N/C=C/C(=O)c2ccccc2)cc1 | 109%
59 | CCOc1ccccc1NC(=O)NC1CCCCCCC1 | 98%
60 | O=C(CN1C(=O)S/C(=C\c2ccccc2Cl)C1=O)NC1C=CS(=O)(=O)C1 (stereo unspecified) | 101%
61 | Cc1c(C)n(Cc2ccc(Cl)cc2)c2ccc(C(=O)NCCCN3CCOCC3)cc12 | 138% (active)

Reference: PubChem BioAssay AID1531 (NMMLSC, 2009)
